The record followed here is PubChem BioAssay AID1030 (National Center for Advancing Translational Sciences (NCATS), 2008).

Each structure is given as a SMILES string. Among all 220,000 compounds or so, about 16,000 (7.3%) were called active. A call without a number means that no potency is given here. Another 25% or so got no clear call; they are omitted. The call rests on the fitted dose curve; in most records, active means well fitted inhibition curve with a large enough effect (not every such curve was filed as active); inconclusive means small, poorly fitted or top-dose-only effect, or another doubt; inactive means no such curve, though single readings can be large or run the other way. The sample as a whole holds a higher share of actives than the screen did.
Potency means the concentration at half of the fitted maximal effect.

For this assay, the target named is Aldehyde dehydrogenase 1A1 (Homo sapiens) (UniProt P00352). Put plainly: qHTS Assay for Inhibitors of Aldehyde Dehydrogenase 1 (ALDH1A1). The settings on record: Purified ALDH1A1, NADH fluorescence, propionaldehyde substrate; series mostly up to 75.3 µM. On the technique in general: In qHTS, concentration-response curves come from the screen itself.
Chain of Aldehyde dehydrogenase 1A1 (Homo sapiens) (P00352 whole entry, looked up): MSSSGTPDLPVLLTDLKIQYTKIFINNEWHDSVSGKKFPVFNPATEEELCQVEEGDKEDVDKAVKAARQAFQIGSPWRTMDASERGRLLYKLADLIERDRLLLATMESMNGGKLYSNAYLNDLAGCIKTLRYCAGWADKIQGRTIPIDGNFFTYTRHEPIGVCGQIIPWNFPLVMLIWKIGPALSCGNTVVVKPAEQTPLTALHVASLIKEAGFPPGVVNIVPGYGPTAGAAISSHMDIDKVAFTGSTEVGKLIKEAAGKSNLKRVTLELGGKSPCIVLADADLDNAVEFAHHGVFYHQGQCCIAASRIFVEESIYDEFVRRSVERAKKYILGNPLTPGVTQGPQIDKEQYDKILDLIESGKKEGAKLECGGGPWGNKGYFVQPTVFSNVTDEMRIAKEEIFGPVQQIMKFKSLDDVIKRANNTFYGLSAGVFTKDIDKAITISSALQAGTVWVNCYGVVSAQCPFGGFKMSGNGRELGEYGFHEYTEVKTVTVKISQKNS
Regarding `C=CCn1c(COc2ccc(F)cc2)nnc1SCC(=O)Nc1cccc(S(N)(=O)=O)c1`, the Potency result was “inactive”.
Still for that read-out and setting: then `O=C(Cc1c(F)cccc1Cl)Nc1ccc(-n2cnnn2)cc1`, with “inactive”; and `O=C(CSCc1ccc(Cl)cc1)N1CCN(Cc2ccc3c(c2)OCO3)CC1`, with “inactive”; and `CC1(C)CCc2nc(SCc3ccccc3)c(C#N)cc2C1`, with “inactive”.
As to `Cc1onc(C(=O)NCc2ccc(F)cc2)c1[N+](=O)[O-]`, the Potency result is “inactive”.
Same read-out and setting: with `C/C=N/NC(=O)CCCC(=O)N/N=C/C` the entry was “inactive”; with `CN(C)S(=O)(=O)c1cccc(NC(=S)N/N=C/C(=O)c2ccccc2)c1`, 8.91 µM (active); with `CCCCC/C=C\C/C=C\CCCCCCCCCC(=O)O`, “inactive”.
The same measure, in the same setting: then `Cc1ccc(-c2cccc([C@H]3[C@@H]4C=CC[C@@H](C)[C@@H]4C(=O)N3Cc3ccccc3)c2)cc1`, with “inactive”; and `COCc1c(N)c(C)nc(Cl)c1C#N`, with “inactive”.
Same read-out and setting: then `C=CCNC(=S)NNc1ncnc2sc3c(c12)CC(C)(C)OC3`, with 1.41 µM (active); and `CC1CN(C2CCCCC2)c2nc3c(c(=O)n(C)c(=O)n3C)n2C1` (centres undefined), with “inactive”.
In the case of `CC(CC(=O)Nc1ccccc1)n1ccnc1` (centres undefined), the Potency entry is “inactive”.
Same read-out and setting: then `O=C(CN1CCOCC1)Nc1c(Cl)cc(Cl)cc1Cl`, with “inactive”; and `COc1ccc2ccccc2c1CNc1nnnn1C`, with “inactive”.
Still for that read-out and setting: then `CCOC(=O)c1sc(NC(=O)CCN2CCOCC2)c(C(=O)OCC)c1C`, with 17.8 µM (active).
For the molecule `CC(C)(C)c1cc(NC(=O)NN2CCOCC2)nn1-c1c(Cl)cc(Cl)cc1Cl`, the Potency entry is “inactive”.
Same read-out and setting: with `O=S(=O)(Nc1cc(S(=O)(=O)N2CCOCC2)ccc1N1CCCC1)c1cccs1` the figure was 0.398 µM (active).
Consider `O=C(NCc1ccco1)c1cc2sccc2n1Cc1ccc(F)cc1`, for which the Potency result was “inactive”.
Still for that read-out and setting: with `c1ccc(-c2ccccc2OCCN2CCCCC2)cc1` the entry was “inactive”; with `Cc1nn(C)cc1/C=C1\CCC/C(=C\c2cn(C)nc2C)C1=O`, 28.2 µM (active); with `COc1ccc2c(c1)O[C@@H](c1ccc3c(c1)OCO3)[C@H](OC(=O)NCc1ccco1)C2=O`, “inactive”.
On the same count and under the same terms, then `COc1ccc(OCC(=O)OCC(=O)Nc2ccc(S(=O)(=O)N3CCCCC3)cc2)cc1`, with 10 µM (active).
Same read-out and setting: with `O=C(Nc1ccccc1C(=O)N1CCCCCC1)c1ccccc1Cl` the entry was “inactive”; with `Cc1ccc(NC(=O)Nc2cccc(C(F)(F)F)c2)nc1`, “inactive”; with `COc1ccc(C(CC(=O)O)NC(=O)Cc2ccccc2)cc1` (centres undefined), “inactive”.
For the molecule `C#CCCOC(=O)N1C2=NC(C(=O)OC)=C(C(=O)OC)[C@@H]3N(C)c4ccc(OC)cc4[C@]23C[C@H]1C(=O)OC`, the activity, negative = inhibition was 4.88% [at 13.5 µM] (inactive).
`CN(CC(=O)NC1CCCC1)S(=O)(=O)c1cnc[nH]1`: the Potency result is “inactive”.
Turning to `CO/N=C/c1cn(-c2ccc(Cl)cc2)nn1`, the Potency result was “inactive”.
